Test results from paper PMC5540273 (PLoS ONE, 2017).
Read-outs that look alike come from different tables or passages of the source.

Tests used:
AAK1 = settings: n = 1
ABL1-nonphosphorylated = settings: concentration: 1 μM, replicates: in singlicate; n = 1
ABL1-phosphorylated = settings: concentration: 1 μM, replicates: in singlicate; n = 1
ABL2 = settings: concentration: 1 μM, replicates: in singlicate; n = 1
ACVR1B = settings: concentration: 1 μM, replicates: in singlicate; n = 1
ACVR1 = settings: concentration: 1 μM, replicates: in singlicate; n = 1
ACVR2A = settings: concentration: 1 μM, replicates: in singlicate; n = 1
ACVR2B = settings: concentration: 1 μM, replicates: in singlicate; n = 1
ACVRL1 = settings: concentration: 1 μM, replicates: in singlicate; n = 1
ADCK3 = test system: T1, ADCK3; settings: concentration: 1 μM, replicates: in singlicate; n = 1
T1 construct: gene CABC1

ADCK4 = settings: concentration: 1 μM, replicates: in singlicate; n = 1
AKT1 = settings: concentration: 1 μM, replicates: in singlicate; n = 1
AKT2 = settings: concentration: 1 μM, replicates: in singlicate; n = 1
AKT3 = settings: concentration: 1 μM, replicates: in singlicate; n = 1
ALK = settings: concentration: 1 μM, replicates: in singlicate; n = 1
AMPK-alpha1 = test system: T2, AMPK-alpha1; settings: concentration: 1 μM, replicates: in singlicate; n = 1
T2 construct: gene PRKAA1

AMPK-alpha2 = test system: T3, AMPK-alpha2; settings: concentration: 1 μM, replicates: in singlicate; n = 1
T3 construct: gene PRKAA2

ANKK1 = settings: concentration: 1 μM, replicates: in singlicate; n = 1
ARK5 = test system: T4, ARK5; settings: concentration: 1 μM, replicates: in singlicate; n = 1
T4 construct: gene NUAK1

ASK1 = test system: T5, ASK1; settings: concentration: 1 μM, replicates: in singlicate; n = 1
T5 construct: gene MAP3K5

[1] = concentration: 1 μM, replicates: in singlicate
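Further: KINOMEscan kinase panel screen.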

In the case of CCn1c(-c2nonc2N)nc2c(C#CC(C)(C)O)nc(OC[C@H](N)c3ccccc3)cc21 [GSK943949], the “%Inh” value (AAK1; [1]) is reported as 0%, the “%Inh” value (ABL1-nonphosphorylated) is reported as 0% and the “%Inh” value (ABL1-phosphorylated) is reported as 0%. For the same compound, the “%Inh” value (ABL2) was 0%, the “%Inh” value (ACVR1B) was 0% and the “%Inh” value (ACVR1) was 0%. For the same compound, the “%Inh” value (ACVR2A) was 0%, the “%Inh” value (ACVR2B) was 0% and the “%Inh” value (ACVRL1) was 0%. For the same compound, the “%Inh” value (ADCK3) was 0%, the “%Inh” value (ADCK4) was 0% and the “%Inh” value (AKT1) was 95.8%. For the same compound, the “%Inh” value (AKT2) was 98.8%, the “%Inh” value (AKT3) was 95.8% and the “%Inh” value (ALK) was 19%. The “%Inh” value (AMPK-alpha1) was 0%, the “%Inh” value (AMPK-alpha2) was 3% and the “%Inh” value (ANKK1) was 0%. For the same compound, the “%Inh” value (ARK5) was 18% and the “%Inh” value (ASK1) was 0%.

With Cl.Cl.NCC(NC(=O)c1cc(-c2ccccc2)c(-c2ccnc3[nH]ccc23)s1)c1ccccc1 (centres unmarked) [GSK1321561] the “%Inh” value (AAK1; [1]) was 47%, the “%Inh” value (ABL1-nonphosphorylated) was 89% and the “%Inh” value (ABL1-phosphorylated) was 90%. The “%Inh” value (ABL2) was 87%, the “%Inh” value (ACVR1B) was 0% and the “%Inh” value (ACVR1) was 10%. For the same compound, the “%Inh” value (ACVR2A) was 4%, the “%Inh” value (ACVR2B) was 18% and the “%Inh” value (ACVRL1) was 0%. The “%Inh” value (ADCK3) was 95.3%, the “%Inh” value (ADCK4) was 89% and the “%Inh” value (AKT1) was 57%. The “%Inh” value (AKT2) was 0%, the “%Inh” value (AKT3) was 80% and the “%Inh” value (ALK) was 27%. The “%Inh” value (AMPK-alpha1) was 5%, the “%Inh” value (AMPK-alpha2) was 0% and the “%Inh” value (ANKK1) was 0%. For the same compound, the “%Inh” value (ARK5) was 16% and the “%Inh” value (ASK1) was 0%.

COc1ccc(-c2coc3ccc(-c4nnc(SCc5ccc(OC)c(C(F)(F)F)c5)o4)cc23)cc1 was tested, and the “%Inh” value (AAK1; [1]) was 2%, the “%Inh” value (ABL1-nonphosphorylated) was 13% and the “%Inh” value (ABL1-phosphorylated) was 0%. For the same compound, the “%Inh” value (ABL2) was 24%, the “%Inh” value (ACVR1B) was 7% and the “%Inh” value (ACVR1) was 28%. For the same compound, the “%Inh” value (ACVR2A) was 0%, the “%Inh” value (ACVR2B) was 0% and the “%Inh” value (ACVRL1) was 26%. The “%Inh” value (ADCK3) was 21%, the “%Inh” value (ADCK4) was 10% and the “%Inh” value (AKT1) was 4%. For the same compound, the “%Inh” value (AKT2) was 0%, the “%Inh” value (AKT3) was 0% and the “%Inh” value (ALK) was 0%. For the same compound, the “%Inh” value (AMPK-alpha1) was 31%, the “%Inh” value (AMPK-alpha2) was 0% and the “%Inh” value (ANKK1) was 38%. For the same compound, the “%Inh” value (ARK5) was 0% and the “%Inh” value (ASK1) was 17%.

Cc1cccc(Nc2nc(N[C@H]3CCNC3)ncc2C(N)=O)c1.Cl [GSK2197149] was tested, and the “%Inh” value (AAK1; 1 µM) was 75%, the “%Inh” value (ABL1-nonphosphorylated) was 40% and the “%Inh” value (ABL1-phosphorylated) was 66%. For the same compound, the “%Inh” value (ABL2) was 25%, the “%Inh” value (ACVR1B) was 0% and the “%Inh” value (ACVR1) was 0%. The “%Inh” value (ACVR2A) was 2%, the “%Inh” value (ACVR2B) was 7% and the “%Inh” value (ACVRL1) was 0%. For the same compound, the “%Inh” value (ADCK3) was 28%, the “%Inh” value (ADCK4) was 0% and the “%Inh” value (AKT1) was 0%. For the same compound, the “%Inh” value (AKT2) was 7%, the “%Inh” value (AKT3) was 0% and the “%Inh” value (ALK) was 47%. For the same compound, the “%Inh” value (AMPK-alpha1) was 22%, the “%Inh” value (AMPK-alpha2) was 33% and the “%Inh” value (ANKK1) was 79%. For the same compound, the “%Inh” value (ARK5) was 34% and the “%Inh” value (ASK1) was 0%.

With CN(c1ccc(NC(=O)Nc2cc(C(F)(F)F)ccc2F)cc1)c1ccnc(Nc2ccc(S(N)(=O)=O)cc2)n1 [GW809893] the “%Inh” value (AAK1; [1]) was 9%, the “%Inh” value (ABL1-nonphosphorylated) was 98.1% and the “%Inh” value (ABL1-phosphorylated) was 75%. The “%Inh” value (ABL2) was 98.5%, the “%Inh” value (ACVR1B) was 1% and the “%Inh” value (ACVR1) was 0%. For the same compound, the “%Inh” value (ACVR2A) was 0%, the “%Inh” value (ACVR2B) was 14% and the “%Inh” value (ACVRL1) was 4%. The “%Inh” value (ADCK3) was 0%, the “%Inh” value (ADCK4) was 7% and the “%Inh” value (AKT1) was 17%. For the same compound, the “%Inh” value (AKT2) was 11%, the “%Inh” value (AKT3) was 9% and the “%Inh” value (ALK) was 73%. For the same compound, the “%Inh” value (AMPK-alpha1) was 27%, the “%Inh” value (AMPK-alpha2) was 19% and the “%Inh” value (ANKK1) was 78%. The “%Inh” value (ARK5) was 1% and the “%Inh” value (ASK1) was 0%.

With COc1ccc(Nc2nccc(N3CCC(NC(=O)Nc4cccc(OC)c4)C3)n2)cc1 (centres unmarked) [GSK1379742] the “%Inh” value (AAK1; [1]) was 4%, the “%Inh” value (ABL1-nonphosphorylated) was 0% and the “%Inh” value (ABL1-phosphorylated) was 0%. The “%Inh” value (ABL2) was 12%, the “%Inh” value (ACVR1B) was 0% and the “%Inh” value (ACVR1) was 7%. The “%Inh” value (ACVR2A) was 0%, the “%Inh” value (ACVR2B) was 0% and the “%Inh” value (ACVRL1) was 0%. For the same compound, the “%Inh” value (ADCK3) was 1%, the “%Inh” value (ADCK4) was 14% and the “%Inh” value (AKT1) was 0%. The “%Inh” value (AKT2) was 0%, the “%Inh” value (AKT3) was 0% and the “%Inh” value (ALK) was 25%. The “%Inh” value (AMPK-alpha1) was 1%, the “%Inh” value (AMPK-alpha2) was 0% and the “%Inh” value (ANKK1) was 0%. The “%Inh” value (ARK5) was 25% and the “%Inh” value (ASK1) was 5%.

CCS(=O)(=O)c1ccc(OC)c(Nc2nccc(-c3c(-c4cccc(NC(=O)c5c(F)cccc5F)c4)nn4ncccc34)n2)c1 [GSK326180] was tested, and the “%Inh” value (AAK1; [1]) was 22%, the “%Inh” value (ABL1-nonphosphorylated) was 4% and the “%Inh” value (ABL1-phosphorylated) was 10%. For the same compound, the “%Inh” value (ABL2) was 10%, the “%Inh” value (ACVR1B) was 0% and the “%Inh” value (ACVR1) was 10%. For the same compound, the “%Inh” value (ACVR2A) was 0%, the “%Inh” value (ACVR2B) was 0% and the “%Inh” value (ACVRL1) was 0%. For the same compound, the “%Inh” value (ADCK3) was 0%, the “%Inh” value (ADCK4) was 18% and the “%Inh” value (AKT1) was 0%. For the same compound, the “%Inh” value (AKT2) was 15%, the “%Inh” value (AKT3) was 0% and the “%Inh” value (ALK) was 25%. The “%Inh” value (AMPK-alpha1) was 2%, the “%Inh” value (AMPK-alpha2) was 27% and the “%Inh” value (ANKK1) was 0%. For the same compound, the “%Inh” value (ARK5) was 18% and the “%Inh” value (ASK1) was 20%.

O=C(Nc1cccc(-c2nn3ncccc3c2-c2ccnc(Nc3ccccc3)n2)c1)c1c(F)cccc1F [GSK198271] was tested, and the “%Inh” value (AAK1; [1]) was 17%, the “%Inh” value (ABL1-nonphosphorylated) was 60% and the “%Inh” value (ABL1-phosphorylated) was 6%. The “%Inh” value (ABL2) was 42%, the “%Inh” value (ACVR1B) was 0% and the “%Inh” value (ACVR1) was 21%. For the same compound, the “%Inh” value (ACVR2A) was 0%, the “%Inh” value (ACVR2B) was 25% and the “%Inh” value (ACVRL1) was 0%. The “%Inh” value (ADCK3) was 3%, the “%Inh” value (ADCK4) was 31% and the “%Inh” value (AKT1) was 0%. The “%Inh” value (AKT2) was 16%, the “%Inh” value (AKT3) was 0% and the “%Inh” value (ALK) was 38%. For the same compound, the “%Inh” value (AMPK-alpha1) was 12%, the “%Inh” value (AMPK-alpha2) was 15% and the “%Inh” value (ANKK1) was 69%. For the same compound, the “%Inh” value (ARK5) was 38% and the “%Inh” value (ASK1) was 0%.

For Cl.Cl.NCC(NCc1ccc(-c2ccnc3[nH]ccc23)s1)c1ccccc1 (centres unmarked) [GSK1321565], the “%Inh” value (AAK1; [1]) was 67%, the “%Inh” value (ABL1-nonphosphorylated) was 0% and the “%Inh” value (ABL1-phosphorylated) was 0%. The “%Inh” value (ABL2) was 1%, the “%Inh” value (ACVR1B) was 0% and the “%Inh” value (ACVR1) was 18%. For the same compound, the “%Inh” value (ACVR2A) was 0%, the “%Inh” value (ACVR2B) was 0% and the “%Inh” value (ACVRL1) was 0%. For the same compound, the “%Inh” value (ADCK3) was 25%, the “%Inh” value (ADCK4) was 44% and the “%Inh” value (AKT1) was 71%. The “%Inh” value (AKT2) was 25%, the “%Inh” value (AKT3) was 71% and the “%Inh” value (ALK) was 64%. For the same compound, the “%Inh” value (AMPK-alpha1) was 45%, the “%Inh” value (AMPK-alpha2) was 28% and the “%Inh” value (ANKK1) was 22%. For the same compound, the “%Inh” value (ARK5) was 82% and the “%Inh” value (ASK1) was 16%.

With Nc1ncnc2c1nc(-c1ccccc1)n2-c1ccccc1 [SKF-97293] the “%Inh” value (AAK1; [1]) was 0%, the “%Inh” value (ABL1-nonphosphorylated) was 8% and the “%Inh” value (ABL1-phosphorylated) was 0%. The “%Inh” value (ABL2) was 2%, the “%Inh” value (ACVR1B) was 7% and the “%Inh” value (ACVR1) was 0%. The “%Inh” value (ACVR2A) was 4%, the “%Inh” value (ACVR2B) was 0% and the “%Inh” value (ACVRL1) was 14%. The “%Inh” value (ADCK3) was 11%, the “%Inh” value (ADCK4) was 0% and the “%Inh” value (AKT1) was 2%. For the same compound, the “%Inh” value (AKT2) was 3%, the “%Inh” value (AKT3) was 16% and the “%Inh” value (ALK) was 52%. The “%Inh” value (AMPK-alpha1) was 23%, the “%Inh” value (AMPK-alpha2) was 31% and the “%Inh” value (ANKK1) was 29%. The “%Inh” value (ARK5) was 0% and the “%Inh” value (ASK1) was 0%.
